Measured values taken from PubChem BioAssay (NCATS).
Values without a mark were called inactive. Records with an inconclusive call do not appear. Where a call stands in place of a potency, no number is given. Active and inactive are the calls of the source. Unless noted, the call rests on the fitted dose curve; in most records, active means well fitted cell-killing curve with a large enough effect; inconclusive means small, poorly fitted or top-dose-only effect; inactive means flat fitted curve, though single readings scatter.

Key:
[1] = Cell Viability - LYMP2-025 (AID 976); further: potency means the concentration at half of the fitted maximal effect
Method in brief: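 Luminescent ATP readout after 24 hr treatment of a human lymphoblastoid line (LYMP2-025, 2500 cells/well, 37 C). Reagent developed 30 min at room temperature; AC50 fitted with the Hill equation.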

[2] = Cell Viability - LYMP2-002 (AID 977);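 further: series mostly up to about 92 µM; compound exposure lasted 24 h at 37 °C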
Method in brief: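 Human lymphoblastoid cells (2500/well) in complete medium were preincubated 5 hr at 37 C, then exposed to compounds for 24 hr at 37 C. Intracellular ATP was read by CellTiter-Glo luminescence; AC50 came from Hill-equation concentration-response fits.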

[3] = Cell Viability - LYMP2-006 (AID 978); further: series mostly up to about 92 µM; nearly all actives have a fitted effect of over 60% in size
Method in brief: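 Human lymphoblastoid cells, 2500 per well, were preincubated 5 hr at 37 C, then exposed to compounds for 24 hr at 37 C in complete medium. Viability was read as intracellular ATP by CellTiter-Glo luminescence; AC50 from Hill-equation fits of qHTS concentration-response data.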

[4] = Cell Viability - LYMP2-007 (AID 979);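 further: cells exposed to compound for 24 h before reading; nearly all actives have a fitted effect of over 60% in size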
Method in brief: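 Measured via luciferase-based ATP quantitation: lymphoblastoid cells, 24 hr compound exposure at 37 C, AC50 from Hill fits.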

[5] = Cell Viability - LYMP2-008 (AID 980); further: nearly all actives have a fitted effect of over 60% in size
Method in brief: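 Measured: ATP-dependent luminescence, proportional to viable cell number, in human lymphoblastoid cells treated 24 hr with compound in complete culture medium. Values are AC50s from Hill-equation modelling of qHTS titrations.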

[6] = Cell Viability - LYMP2-010 (AID 981); further: nearly all actives have a fitted effect of over 55% in size
Method in brief: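 This 24 hr viability screen uses LYMP2-010 lymphoblastoid cells, quantifies ATP via luciferase luminescence, and derives AC50 from Hill fits of qHTS concentration-response data.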

[7] = Cell Viability - LYMP2-012 (AID 982);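 further: cellular ATP by luciferase luminescence where a drop means cytotoxicity; cells exposed to compound for one day before reading; nearly all actives have a fitted effect of over 55% in size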
[8] = Cell Viability - LYMP2-014 (AID 983); further: series mostly up to about 92 µM; nearly all actives have a fitted effect of over 50% in size
Method in brief: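 Quantitative HTS in lymphoblastoid cells: 24 hr compound exposure, then CellTiter-Glo ATP luminescence. Positive control was tetraoctylammonium bromide, 6.4pM to 92 uM.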

[9] = Cell Viability - LYMP2-016 (AID 984); further: nearly all actives have a fitted effect of over 55% in size
Method in brief: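 Human lymphoblastoid cells (LYMP2-016), 2500/well in complete medium, preincubated 5 hr at 37 C, then compound-treated 24 hr at 37 C. Intracellular ATP read by CellTiter-Glo luminescence after 30 min at room temperature; AC50 from Hill-equation concentration-response fits.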

[10] = Cell Viability - LYMP2-018 (AID 985); further: nearly all actives have a fitted effect of over 50% in size
Method in brief: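 In this qHTS viability assay, cells are treated for 24 hr and cellular ATP is quantified by luciferase-based luminescence, with tetraoctylammonium bromide as positive control.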

[11] = Cell Viability - LYMP2-020 (AID 986); further: series mostly up to about 92 µM; nearly all actives have a fitted effect of over 55% in size
Method in brief: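 Cells at 2500 per well receive a 24 hr compound exposure at 37 C. Viability is measured as ATP-dependent luciferase luminescence, with AC50 modeled from qHTS concentration-response curves.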

[12] = Cell Viability - LYMP2-024 (AID 988); further: nearly all actives have a fitted effect of over 60% in size
Method in brief: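 Cells at 2500 per well received compound for 24 hr after a 5 hr settling period. Viability was scored by CellTiter-Glo luminescence, with AC50 from Hill fits.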

[13] = Cell Viability - LYMP2-026 (AID 989); further: nearly all actives have a fitted effect of over 50% in size
Method in brief: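 Acute toxicity screen in complete culture medium, with 24 hr compound exposure at 37 C. Viability read as cellular ATP via luciferase reaction, with tetraoctylammonium bromide (6.4pM to 92 uM) as positive control.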

[14] = Cell Viability - LYMP1-002 - Assay at 40 hr (AID 994); further: nearly all actives have a fitted effect of over 60% in size
Method in brief: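 Concentration-dependent ATP loss after 40 hr treatment at 37 C defined toxicity; AC50 values were obtained by fitting the standard Hill equation.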

[15] = qHTS Assay for Identification of Small Molecule Inducers of Hypoxia Response (AID 2120; active means well fitted curve in the direction sought with a large enough effect in the signal ratio, with a control signal flat, not every such curve was filed as active; the % refers to the signal ratio)
Method in brief: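 HRE-bla ME-180, 2500 cells/well, 0.5% dialyzed FBS medium; cpd titration, 17 h 37 degrees C; CCF4 2.5 h RT; Ex 405, Em 460/530 ratio -> %Activity, AC50.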

[16] = target: Estrogen receptor (Homo sapiens) (UniProt P03372); assay: qHTS assay for small molecule antagonists of estrogen receptor alpha signaling (AID 588513; active means well fitted curve in the direction sought with a large enough effect in the signal ratio, with a control signal flat, not every such curve was filed as active; the % refers to the signal ratio)
Chain of Estrogen receptor (Homo sapiens) (P03372 whole entry, looked up): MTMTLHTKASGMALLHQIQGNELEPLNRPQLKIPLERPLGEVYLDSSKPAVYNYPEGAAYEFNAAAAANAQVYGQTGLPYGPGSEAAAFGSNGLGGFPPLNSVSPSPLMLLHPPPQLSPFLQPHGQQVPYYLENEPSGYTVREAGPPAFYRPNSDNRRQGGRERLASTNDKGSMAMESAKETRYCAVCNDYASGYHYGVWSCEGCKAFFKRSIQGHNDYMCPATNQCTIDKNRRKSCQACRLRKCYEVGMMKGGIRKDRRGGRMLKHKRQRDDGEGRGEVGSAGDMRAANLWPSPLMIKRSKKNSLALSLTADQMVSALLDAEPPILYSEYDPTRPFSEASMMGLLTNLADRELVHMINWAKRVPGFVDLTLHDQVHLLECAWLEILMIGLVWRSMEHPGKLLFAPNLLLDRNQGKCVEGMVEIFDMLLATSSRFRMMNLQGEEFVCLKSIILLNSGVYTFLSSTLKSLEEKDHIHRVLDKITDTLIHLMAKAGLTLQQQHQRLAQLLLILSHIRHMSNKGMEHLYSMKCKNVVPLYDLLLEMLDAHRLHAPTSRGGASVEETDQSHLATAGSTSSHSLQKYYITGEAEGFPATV
Method in brief: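 ER-alpha-UAS-bla GripTite HEK 293 cells in medium with 2% charcoal/dextran-treated FBS were preincubated 4 h at 37 C, dosed with compound (1:2 titration), stimulated with 0.5nM 17-beta-estradiol for 18 h, then read by CCF4 beta-lactamase fluorescence.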

[17] = target: Estrogen receptor (Homo sapiens) (UniProt P03372); assay: qHTS assay for small molecule agonists of estrogen receptor alpha signaling (AID 588514; calls by dose curve; further: nearly all actives have a fitted effect of over 70% in size)
Method in brief: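 Fluorescence from CCF4 cleavage reports ER-alpha-driven beta-lactamase expression in HEK 293 cells treated 18 hrs at 37 C. Data normalized to 17-beta-estradiol (20 nM) and DMSO, fitted to Hill equation.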

[18] = Cell Viability - LYMP2-022 (AID 987); further: nearly all actives have a fitted effect of over 55% in size
Method in brief: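 In this qHTS cytotoxicity screen, compound titrations were incubated 24 hr at 37 C with human lymphoblastoid cells in complete medium. Luciferase-based ATP luminescence provided the viability signal.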

[19] = Cell Viability - LYMP1-002 - Assay at 24 hr (AID 993)
Method in brief: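 Viability was judged from intracellular ATP using a luciferase read-out, following a 24-hour compound incubation at 37 C of lymphoblastoid cells seeded at 2500 per well. Concentration-response data were fitted to the Hill equation for AC50.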

CC(C)CO
Potency [1]: inactive
Potency [2]: inactive
Potency [3]: inactive
Potency [4]: inactive
Potency [5]: inactive
Potency [6]: inactive
Potency [7]: inactive
Potency [8]: inactive
Potency [9]: inactive
Potency [10]: inactive
Potency [11]: inactive
Potency [12]: inactive
outcome [13]: inactive
Potency [14]: inactive
outcome [15]: inactive
outcome [16]: inactive
Potency [17]: inactive

FC(F)(F)c1ccccc1Cl
Potency [1]: inactive
Potency [2]: inactive
Potency [3]: inactive
Potency [4]: inactive
Potency [5]: inactive
Potency [6]: inactive
Potency [7]: inactive
Potency [8]: inactive
Potency [9]: inactive
Potency [10]: inactive
Potency [11]: inactive
Potency [18]: inactive
Potency [12]: inactive
outcome [13]: inactive
Potency [19]: inactive
Potency [14]: inactive
outcome [15]: inactive
outcome [16]: inactive
Potency [17]: inactive

CC(=O)OC(C)C
Potency [1]: inactive
Potency [2]: inactive
Potency [3]: inactive
Potency [4]: inactive
Potency [5]: inactive
Potency [6]: inactive
Potency [7]: inactive
Potency [8]: inactive
Potency [10]: inactive
Potency [11]: inactive
Potency [18]: inactive
Potency [12]: inactive
outcome [13]: inactive
Potency [14]: inactive
outcome [15]: inactive
outcome [16]: inactive
Potency [17]: inactive

O=C(O[C@@H](C(=O)O)[C@@H](OC(=O)c1ccccc1)C(=O)O)c1ccccc1
Potency [1]: inactive
Potency [2]: inactive
Potency [3]: inactive
Potency [4]: inactive
Potency [5]: inactive
Potency [6]: inactive
Potency [7]: inactive
Potency [8]: inactive
Potency [9]: inactive
Potency [10]: inactive
Potency [11]: inactive
Potency [18]: inactive
outcome [13]: inactive
Potency [19]: inactive
Potency [14]: inactive
outcome [15]: inactive
outcome [16]: inactive
Potency [17]: inactive

C(=C/c1ccccc1)/c1ccccc1
Potency [1]: inactive
Potency [2]: inactive
Potency [3]: inactive
Potency [4]: inactive
Potency [5]: inactive
Potency [6]: inactive
Potency [7]: inactive
Potency [8]: inactive
Potency [10]: inactive
Potency [11]: inactive
Potency [18]: inactive
Potency [12]: inactive
outcome [13]: inactive
Potency [19]: inactive
Potency [14]: inactive
outcome [15]: inactive
outcome [16]: inactive
Potency [17]: inactive

CC/C=C/C#N
Potency [1]: inactive
Potency [2]: inactive
Potency [3]: inactive
Potency [4]: inactive
Potency [5]: inactive
Potency [6]: inactive
Potency [7]: inactive
Potency [8]: inactive
Potency [9]: inactive
Potency [11]: inactive
Potency [18]: inactive
Potency [12]: inactive
outcome [13]: inactive
Potency [19]: inactive
outcome [15]: inactive
outcome [16]: inactive
Potency [17]: inactive

Cc1ccc(Cl)cc1
Potency [1]: inactive
Potency [2]: inactive
Potency [3]: inactive
Potency [4]: inactive
Potency [5]: inactive
Potency [6]: inactive
Potency [7]: inactive
Potency [8]: inactive
Potency [9]: inactive
Potency [10]: inactive
Potency [11]: inactive
Potency [18]: inactive
outcome [13]: inactive
Potency [19]: inactive
Potency [14]: inactive
outcome [15]: inactive
outcome [16]: inactive
Potency [17]: inactive

O=P(O)(OCc1ccccc1)OCc1ccccc1
Potency [1]: inactive
Potency [2]: inactive
Potency [3]: inactive
Potency [4]: inactive
Potency [5]: inactive
Potency [6]: inactive
Potency [7]: inactive
Potency [8]: inactive
Potency [10]: inactive
Potency [11]: inactive
Potency [18]: inactive
Potency [12]: inactive
outcome [13]: inactive
Potency [19]: inactive
Potency [14]: inactive
outcome [15]: inactive
outcome [16]: inactive
Potency [17]: inactive

C=C(C)C(=O)OCCCCCC
Potency [1]: inactive
Potency [2]: inactive
Potency [3]: inactive
Potency [4]: inactive
Potency [5]: inactive
Potency [6]: inactive
Potency [7]: inactive
Potency [8]: inactive
Potency [9]: inactive
Potency [11]: inactive
Potency [18]: inactive
Potency [12]: inactive
outcome [13]: inactive
Potency [19]: inactive
Potency [14]: inactive
outcome [15]: inactive
outcome [16]: inactive
Potency [17]: inactive

c1ccc2c(c1)Oc1ccccc1S2
Potency [1]: 1 nM (active)
Potency [2]: inactive
Potency [3]: inactive
Potency [4]: inactive
Potency [5]: inactive
Potency [6]: inactive
Potency [7]: inactive
Potency [8]: inactive
Potency [10]: inactive
Potency [11]: inactive
Potency [18]: inactive
Potency [12]: inactive
outcome [13]: inactive
Potency [14]: inactive
outcome [15]: inactive
outcome [16]: inactive
Potency [17]: inactive

C/C=C(/C)C#N
Potency [1]: inactive
Potency [2]: inactive
Potency [3]: inactive
Potency [4]: inactive
Potency [5]: inactive
Potency [6]: inactive
Potency [7]: inactive
Potency [8]: inactive
Potency [10]: inactive
Potency [11]: inactive
Potency [18]: inactive
Potency [12]: inactive
outcome [13]: inactive
Potency [19]: inactive
Potency [14]: inactive
outcome [15]: inactive
outcome [16]: inactive
Potency [17]: inactive

CCOCCOCC
Potency [1]: inactive
Potency [2]: inactive
Potency [3]: inactive
Potency [4]: inactive
Potency [5]: inactive
Potency [6]: inactive
Potency [7]: inactive
Potency [9]: inactive
Potency [10]: inactive
Potency [11]: inactive
Potency [18]: inactive
Potency [12]: inactive
outcome [13]: inactive
Potency [19]: inactive
Potency [14]: inactive
outcome [15]: inactive
outcome [16]: inactive
Potency [17]: inactive

Cc1ccccc1C=O
Potency [1]: inactive
Potency [2]: inactive
Potency [3]: inactive
Potency [4]: inactive
Potency [5]: inactive
Potency [6]: inactive
Potency [7]: inactive
Potency [9]: inactive
Potency [10]: inactive
Potency [11]: inactive
Potency [18]: inactive
Potency [12]: inactive
outcome [13]: inactive
Potency [19]: inactive
Potency [14]: inactive
outcome [15]: inactive
outcome [16]: inactive
Potency [17]: inactive

Cc1c(N)cccc1[N+](=O)[O-]
Potency [1]: inactive
Potency [2]: inactive
Potency [3]: inactive
Potency [4]: inactive
Potency [5]: inactive
Potency [6]: inactive
Potency [7]: inactive
Potency [9]: inactive
Potency [10]: inactive
Potency [11]: inactive
Potency [18]: inactive
Potency [12]: inactive
outcome [13]: inactive
Potency [19]: inactive
Potency [14]: inactive
outcome [15]: inactive
outcome [16]: inactive
Potency [17]: inactive

C=C(C)OC(C)=O
Potency [1]: inactive
Potency [2]: inactive
Potency [3]: inactive
Potency [4]: inactive
Potency [5]: inactive
Potency [6]: inactive
Potency [7]: inactive
Potency [8]: inactive
Potency [9]: inactive
Potency [10]: inactive
Potency [11]: inactive
Potency [18]: inactive
Potency [12]: inactive
outcome [13]: inactive
Potency [14]: inactive
outcome [15]: inactive
outcome [16]: inactive
Potency [17]: inactive

CC(C)Nc1ccccc1
Potency [1]: inactive
Potency [2]: inactive
Potency [3]: inactive
Potency [4]: inactive
Potency [5]: inactive
Potency [6]: inactive
Potency [7]: inactive
Potency [8]: inactive
Potency [9]: inactive
Potency [11]: inactive
Potency [18]: inactive
Potency [12]: inactive
outcome [13]: inactive
Potency [19]: inactive
Potency [14]: inactive
outcome [15]: inactive
outcome [16]: inactive
Potency [17]: inactive

CC(=O)c1nccs1
Potency [1]: inactive
Potency [2]: inactive
Potency [3]: inactive
Potency [4]: inactive
Potency [5]: inactive
Potency [6]: inactive
Potency [7]: inactive
Potency [8]: inactive
Potency [11]: inactive
Potency [18]: inactive
Potency [12]: inactive
outcome [13]: inactive
Potency [19]: inactive
Potency [14]: inactive
outcome [15]: inactive
outcome [16]: inactive
Potency [17]: inactive
